The source of these data is PubChem BioAssay.

Experiment [1] is described as follows: compound effects on lung adenocarcinoma cell viability – A549, calcein-AM fluorescence, 48 h, basal, profiling panel (AID 1162). Further: test concentration not given here. Particulars: higher = more signal.
A short description of experiment [2]: compound effects on differentiated 3T3-L1 adipocyte viability – cell-based, 3T3-L1 adipocytes, calcein-AM fluorescence, 48 h, basal, profiling panel (AID 1163). Further: test concentration not given here. Particulars: 3T3-L1 adipocytes viability, higher = more signal.
Experiment [3] is described as follows: compound effects on hepatocellular carcinoma cell viability – HepG2, calcein-AM fluorescence, 48 h, basal, profiling panel (AID 1164). Further: test concentration not given here. Particulars: higher = more signal.
Experiment [4] can be described thus: compound effects on multiple myeloma cell viability – MM1S, calcein-AM fluorescence, 48 h, basal, profiling panel (AID 1165).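 Further: viability of MM1S multiple myeloma cells under basal unstimulated conditions; test concentration not given here.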 The settings on record: higher = more signal.
A short description of experiment [5]: calcein-AM signal in unstimulated myeloma cells – cell-based, calcein-AM fluorescence, 48 h, PK04 Diversity Set, profiling panel (AID 1166).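 Further: cells grown under basal conditions without added stimulus; test concentration not given here.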 The settings on record: RPMI8226 myeloma viability, higher = more signal.
Experiment [6] is described as follows: JC-1 mitochondrial signal, unstimulated HepG2 cells – cell-based, JC-1 fluorescence, 24 h, 100 nL compound, profiling panel (AID 1167). Further: test concentration not given here. The settings on record: HepG2 mitochondrial potential, higher = more signal.
Experiment [7] is described as follows: JC-1 mitochondrial signal, unstimulated adipocytes – cell-based, JC-1 fluorescence, 3T3-L1 adipocytes, 24 h, 100 nL compound, profiling panel (AID 1168). Further: test concentration not given here. The settings on record: JC-1 mitochondrial fluorescence, higher = more signal, called active from +8 up or from −8 down.
Experiment [8] in a line: JC-1 mitochondrial signal, unstimulated myeloma cells – cell-based, JC-1 fluorescence, RPMI8226, 24 h, 100 nL compound, profiling panel (AID 1169). Further: test concentration not given here. The settings on record: JC-1 mitochondrial potential fluorescence, higher = more signal.
A short description of experiment [9]: JC-1 mitochondrial signal, unstimulated MM1S myeloma – cell-based, JC-1 fluorescence, 24 h, 100 nL compound, profiling panel (AID 1170). Further: test concentration not given here. Particulars: MM1S mitochondrial potential, higher = more signal.
A short description of experiment [10]: resazurin metabolic signal in A549 cells – cell-based, resazurin fluorescence, 24 h, PK04 Diversity Set, profiling panel (AID 1171). Further: test concentration not given here. The settings on record: A549 viability, higher = more signal, called active from +8 up or from −8 down.
A short description of experiment [11]: resazurin metabolic signal in HepG2 cells – cell-based, resazurin fluorescence, 24 h, PK04 Diversity Set, profiling panel (AID 1172). Further: test concentration not given here. The settings on record: HepG2 viability, higher = more signal.
Experiment [12] in a line: budding yeast growth changes without added modifier – OD600, strain BY4716, 24 h, basal condition, primary screen (AID 1173). Particulars: S. cerevisiae BY4716 growth, OD600, 24 h; higher = more signal, called active from +8 up or from −8 down.
A short description of experiment [13]: viability profiling in MM1S myeloma cells – cell-based, resazurin fluorescence, basal, 24 h, PK04 Diversity Set, profiling panel (AID 1174). Further: test concentration not given here. Particulars: higher = more signal, called active from +8 up or from −8 down.
Experiment [14] deals with Dihydroorotate dehydrogenase (quinone), mitochondrial (Plasmodium falciparum (isolate 3D7)) (UniProt Q08210). The experiment can be described thus: inhibition of P. falciparum DHODH – biochemical, C-terminal His tag, absorbance 600 nm, primary screen (AID 1175).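 Further: recombinant parasite enzyme with a five histidine tag at its C terminus; test concentration not given here.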 Particulars: PfDHODH enzyme, DCIP absorbance 600 nm; higher = more signal, called active from +8 up or from −8 down.

Experiment [15] can be described thus: inhibition of PAO1 biofilm formation – strain PAO1, LB-PBS medium, absorbance 600 nm, primary screen (AID 1176). Further: test concentration not given here. Particulars: P. aeruginosa PAO1 growth/biofilm, A600, 12 h; higher = more signal.
Experiment [16] can be described thus: growth modulation of vineyard yeast isolate – strain RM11-1a, OD600, basal, 24 h, primary screen (AID 1177).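 Further: cultures grown under basal conditions with no added stressor; test concentration not given here.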 Particulars: S. cerevisiae RM11-1a growth, OD600, 24 h; higher = more signal, called active from +8 up or from −8 down.
Experiment [17] can be described thus: growth of efflux-deficient E. coli DRC39 – strain DRC39, OD650, 24 h, E. coli filamentation inducers, primary screen (AID 1178).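 Further: growth measured as culture turbidity by optical density at 650 nm; test concentration not given here.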 The settings on record: E. coli DRC39 acrAB, higher = more signal, called active from +8 up or from −8 down.
The nature of experiment [18]: growth of efflux-deficient E. coli DRC39 – strain DRC39, OD650, 48 h, E. coli filamentation inducers, primary screen (AID 1179).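 Further: screen aims at cell division blockers that make cells filament.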 The settings on record: E. coli DRC39 delta-acrAB growth, higher = more signal, called active from +8 up or from −8 down.
A short description of experiment [19]: viability profiling in RPMI8226 myeloma cells – cell-based, resazurin fluorescence, basal, 24 h, PK04 Diversity Set, profiling panel (AID 1180).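 Further: RPMI8826 multiple myeloma cell line at 5000 cells per well; test concentration not given here.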 The settings on record: higher = more signal.
For experiment [20], the target named is E3 ubiquitin-protein ligase XIAP (Homo sapiens) (UniProt P98170). The experiment in a line: small molecules binding XIAP protein – biophysical, small-molecule microarray, fluorescence 635 nm, primary screen (AID 1181).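 Further: score merges 667 nm emission and signal to noise over triplicate slides.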 Particulars: higher = more signal.

Activity calls are given as the source filed them. Unless noted, how the calls were made is not given here.

Sequence of E3 ubiquitin-protein ligase XIAP (Homo sapiens) (P98170 whole entry, looked up): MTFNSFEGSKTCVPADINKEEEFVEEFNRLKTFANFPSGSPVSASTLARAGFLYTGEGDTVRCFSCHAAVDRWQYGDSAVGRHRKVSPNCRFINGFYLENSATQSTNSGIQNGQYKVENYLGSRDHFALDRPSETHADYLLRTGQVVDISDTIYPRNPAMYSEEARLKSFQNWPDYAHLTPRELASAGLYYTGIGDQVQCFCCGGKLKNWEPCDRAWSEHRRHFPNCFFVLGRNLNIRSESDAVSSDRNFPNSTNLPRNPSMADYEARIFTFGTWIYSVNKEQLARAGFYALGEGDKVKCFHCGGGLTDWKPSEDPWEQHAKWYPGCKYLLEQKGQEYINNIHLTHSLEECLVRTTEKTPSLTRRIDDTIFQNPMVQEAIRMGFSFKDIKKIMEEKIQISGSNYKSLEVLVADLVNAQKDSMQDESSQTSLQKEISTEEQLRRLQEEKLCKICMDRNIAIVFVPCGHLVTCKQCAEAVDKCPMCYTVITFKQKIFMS
Sequence of Dihydroorotate dehydrogenase (quinone), mitochondrial (Plasmodium falciparum (isolate 3D7)) (Q08210 whole entry, looked up): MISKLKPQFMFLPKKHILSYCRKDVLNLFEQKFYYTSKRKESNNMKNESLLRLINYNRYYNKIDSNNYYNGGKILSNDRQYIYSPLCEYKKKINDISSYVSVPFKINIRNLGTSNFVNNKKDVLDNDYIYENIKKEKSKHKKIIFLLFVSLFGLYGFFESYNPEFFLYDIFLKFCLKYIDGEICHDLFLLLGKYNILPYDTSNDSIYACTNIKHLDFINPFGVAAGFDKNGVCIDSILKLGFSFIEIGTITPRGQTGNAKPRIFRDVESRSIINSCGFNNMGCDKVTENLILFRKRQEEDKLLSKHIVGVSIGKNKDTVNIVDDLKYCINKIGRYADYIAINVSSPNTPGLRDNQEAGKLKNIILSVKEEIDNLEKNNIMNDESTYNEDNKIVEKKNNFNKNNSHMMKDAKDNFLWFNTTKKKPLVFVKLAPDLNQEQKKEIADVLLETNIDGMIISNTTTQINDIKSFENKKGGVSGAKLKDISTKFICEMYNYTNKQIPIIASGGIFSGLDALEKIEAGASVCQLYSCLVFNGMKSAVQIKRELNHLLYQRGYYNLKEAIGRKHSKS

`CCN(CC)c1ccc(N2CC=CC34O[C@@H]5C=CCOC(=O)[C@@H]5[C@H]3C(=O)N(CCO)[C@@H]4C2=O)cc1` (stereo not given in full): the z-score in [1] was 1.22; in experiment [2] it was 0.273; in experiment [3] it was 0.662; in [4], -0.783; in experiment [5], 0.38; in [6] it was 0.396. Further, the z-score in [7] is 0.537 (inactive); in [8], -0.0585; in experiment [9] it was 0.0601; in experiment [10] it was 0.588 (inactive); in experiment [11] it was 0.534; in experiment [12], -0.0592 (inactive). Besides, the z-score in [13] is 0.762 (inactive); in experiment [15] it was -0.978 (inactive); in [16], 0.964 (inactive); in experiment [17] it was 1.15 (inactive); in [18], 1.36 (inactive); in experiment [19], 0.828. The composite z-score is -0.675 (inactive) in experiment [14] and 0.147 in experiment [20].

Regarding `COC(=O)[C@@]1(Cc2ccc(OC)cc2)[C@H]2c3cc(C(=O)N(C)C)n(Cc4ccsc4Br)c3C[C@H]2CN1C(=O)c1ccccc1`, the z-score in [1] was -0.299; in [2] it was 0.157; in experiment [3], 0.205; in experiment [4] it was -0.859; in [5], -0.51; in [6], 2.25. In addition, the z-score was 0.171 (inactive) in experiment [7]; -0.484 in [8]; -0.468 in [9]; 0.141 (inactive) in experiment [10]; -0.0214 in experiment [11]; 1.52 (inactive) in experiment [12]. For the same molecule, the z-score in experiment [13] is -0.807 (inactive); in experiment [15], 0.0539 (inactive); in experiment [16], 1.89 (inactive); in [17] it was -0.656 (inactive); in experiment [18], -0.377 (inactive); in experiment [19] it was -0.907. The figures for the composite z-score in [14] and in experiment [20] were 0.184 (inactive) and 0.452, respectively.

Turning to `COCCOC(=O)N1C(=O)[C@@]2(c3cc(C#CCC(C(=O)OC)C(=O)OC)ccc31)[C@H](C(N)=O)[C@H]1C(=O)O[C@H](c3ccccc3)[C@H](c3ccccc3)N1[C@@H]2c1ccc(OCCO)cc1`, the z-score is -0.0635 in [1]; 0.0923 in experiment [2]; 0.103 in experiment [3]; -2.16 in [4]; -3.21 in experiment [5]; -1.47 in [6]. In addition, the z-score was 0.47 (inactive) in [7]; -1.09 in experiment [8]; -1.26 in [9]; 0.214 (inactive) in experiment [10]; 0.58 in experiment [11]; 1.53 (inactive) in experiment [12]. Besides, the z-score in [13] is -0.456 (inactive); in [15] it was 2.88 (inactive); in [16] it was 3.39 (inactive); in [17], 0.71 (inactive); in experiment [18], 0.108 (inactive); in [19] it was -1.81. Also, the composite z-score in [14] is -0.383 (inactive); in experiment [20] it was 0.0251.

Take `O=C1NC(=O)C2C1C=CC(C(O)c1cccc(O)c1)N2Nc1ccc(Cl)cc1Cl` (stereo not given): the z-score in experiment [1] is -1.09; in [2] it was -0.648; in [3], -1.13; in experiment [4], -3.03; in experiment [5], -1.52; in experiment [6] it was -2.54. In addition, the z-score in [7] was -0.299 (inactive); in experiment [8], -0.39; in experiment [9], 0.0224; in experiment [10], -0.728 (inactive); in experiment [11], -1.79; in experiment [12], -13.3 (active). Also, the z-score is -1.31 (inactive) in [13]; 0.695 (inactive) in experiment [15]; 0.915 (inactive) in experiment [16]; -0.526 (inactive) in [17]; -3.39 (inactive) in experiment [18]; -1.69 in experiment [19]. Also, the results for the composite z-score in experiment [14] and in experiment [20] were 1.03 (inactive) and -0.039, respectively.

Regarding `O=C1C2C=CC(C(O)C(c3ccccc3)c3ccccc3)N(Nc3ccccc3)C2C(=O)N1c1ccccc1` (stereo not given), the z-score in experiment [1] is 0.758; in [2], -0.835; in experiment [3], 1.82; in experiment [4] it was 0.032; in experiment [5], -0.213; in [6], -0.335. In addition, the z-score in [7] is -1.64 (inactive); in experiment [8] it was -0.305; in [9] it was -0.401; in experiment [10], -0.876 (inactive); in experiment [11], 0.9; in experiment [12], -0.659 (inactive). In addition, the z-score is -1.05 (inactive) in experiment [13]; 1.26 (inactive) in experiment [15]; 0.347 (inactive) in [16]; -0.615 (inactive) in experiment [17]; -0.0085 (inactive) in experiment [18]; -0.403 in experiment [19]. Besides, the results for the composite z-score in experiment [14] and in experiment [20] were 1.09 (inactive) and 0.34, respectively.

As for `CCCC[C@@H]1C[C@H]1[C@@H](NC(=O)Cc1ccccc1)c1ccc(Cl)cc1`, the z-score is -1.07 in [1]; -0.669 in experiment [2]; -1.9 in [3]; -3.46 in experiment [4]; -4.66 in experiment [5]; -4.92 in [6]. The z-score in experiment [7] was -1.27 (inactive); in [8], -0.906; in [9] it was -2.89; in [10] it was 3.48 (inactive); in experiment [11], 1.95; in [12], 0.0658 (inactive). Also, the z-score was 0.625 (inactive) in [13]; 0.33 (inactive) in experiment [15]; 0.335 (inactive) in [16]; -0.704 (inactive) in experiment [17]; -0.162 (inactive) in [18]; -4.68 in experiment [19]. The composite z-score in experiment [14] is -1.36 (inactive); in experiment [20] it was -0.0103.

For `Cc1ccccc1C(O)C1C=CC2C(=O)N(c3ccccc3)C(=O)C2N1Nc1ccccc1F` (stereo not given), the z-score in experiment [1] is 0.569; in experiment [2], -0.522; in [3], -0.157; in experiment [4], -0.584; in [5], -0.666; in experiment [6], -2.82. For the same molecule, the z-score was -1.49 (inactive) in experiment [7]; -0.0566 in experiment [8]; 0.368 in [9]; -0.425 (inactive) in experiment [10]; -0.954 in experiment [11]; -0.822 (inactive) in experiment [12]. Besides, the z-score in [13] was -1.08 (inactive); in experiment [15], 1.07 (inactive); in experiment [16], 0.362 (inactive); in experiment [17] it was -0.274 (inactive); in experiment [18] it was -0.542 (inactive); in [19], -1.01. Further, the composite z-score in experiment [14] is 0.115 (inactive); in experiment [20] it was 0.202.

Consider `Cc1c(-c2ccc(-c3ccc(Cl)c(Cl)c3)o2)nc(-c2ccccc2)c2c1CO[Si]2(C(C)C)C(C)C`, for which the z-score in [1] was -0.719; in experiment [2], -0.527; in experiment [3] it was 0.0118; in experiment [4] it was -3.01; in experiment [5] it was -3.96; in [6] it was -1.38. For the same molecule, the z-score in experiment [7] was -0.313 (inactive); in experiment [8], -0.933; in [9], -1.66; in experiment [10] it was 0.525 (inactive); in experiment [11], 0.368; in [12], -0.922 (inactive). The z-score was -2 (inactive) in experiment [13]; 0.82 (inactive) in experiment [15]; -0.569 (inactive) in experiment [16]; 0.575 (inactive) in experiment [17]; 0.462 (inactive) in [18]; -0.639 in experiment [19]. The composite z-score in experiment [14] was -0.063 (inactive); in [20], 0.504.

Take `CC(=O)n1cc(C(O)C2C=CC3C(=O)N(c4ccccc4)C(=O)C3N2Nc2ccccc2F)c2ccccc21` (stereo not given): the z-score in experiment [1] is 0.512; in [2], 0.23; in experiment [3], -0.798; in experiment [4] it was -0.834; in experiment [5], -0.056; in [6], -0.69. For the same molecule, the z-score in [7] is -1.2 (inactive); in [8] it was 0.408; in [9], -1.41; in [10], 0.423 (inactive); in experiment [11], 0.68; in experiment [12], -1.34 (inactive). Further, the z-score in [13] was -0.223 (inactive); in experiment [15], 1.54 (inactive); in experiment [16], -0.86 (inactive); in experiment [17], 0.8 (inactive); in experiment [18], 0.86 (inactive); in experiment [19] it was 0.0072. Also, the composite z-score was -0.349 (inactive) in [14] and 0.439 in experiment [20].
